Only some compounds are listed: those with a hit (about 2.8% of all), similar ones and a draw of the others.
IP6K1 inhibitor – Primary qHTS assay for small molecule inhibitors of Inositol hexaphosphate kinase 1 (IP6K1). Inositol hexakisphosphate kinase 1 (Homo sapiens), Q92551. IP6K1 kinase, ADP-Glo luminescence, 2 h; hits give low values. activity change, % (series mostly up to about 58 µM). 140,000 compounds, 0.81% hits. AID 1645851, 2021; in the data active means activity change below about -25%; further: on the % scale 0 is the no-effect control and ±100 the full control effect
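ADP-Glo luminescence measures ADP made by human IP6K1 during a 2 h RT reaction with ATP/IP6 (mix at 1.3 mM/130 uM); top library doses 57.5 and 19.1 uM final.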
KDM5B inhibitor – Primary screen for KDM5B Histone Demethylases FDH-coupled qHTS; Lysine-specific demethylase 5B (Homo sapiens), Q9UGL1; KDM5B demethylase, FDH-coupled NADH fluorescence (FDH is formaldehyde dehydrogenase); Potency, µM (doses to about 57.7 µM), hits mostly inhibitors; 220,000 compounds, 2.6% hits; AID 1347165, 2019; active means well fitted inhibition curve with a large enough effect; inconclusive means small, poorly fitted or top-dose-only effect; inactive means no such curve, though single readings can be large or run the other way; further: potency means the concentration at half of the fitted maximal effect; 0% is about no effect; nearly all actives have a fitted effect of over 70% in size
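Measured: NADH fluorescence change, 30 min, RT. System: KDM5BΔAP 200 nM final, H3K4me3 peptide, α-KG, Fe(II), ascorbate, NAD⁺ plus FDH, pH 7.5 HEPES. Compounds: titrated, 10 min pre-incubation with enzyme.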
Starred values were filed as active, the others as inactive; i = inactive; ? = inconclusive; . = not tested or not shown.

SMILES | IP6K1 inhibitor | KDM5B inhibitor
COc1ccc(Cl)cc1-c1ccc2c(c1)C(=O)N1CCN(C(=O)c3ccco3)C[C@H]1C(=O)N2 | 17 | 35µM*
CN(C)CCNC(=O)Cc1c[nH]c2ncc(-c3ccccc3)cc12 | -10 | 35µM*
OC1(c2ccc(F)cc2)CCN(c2nccc(-c3ccccn3)n2)CC1 | 51 | ?
Cc1ccccc1C(=O)NC1CCN(c2ccc3nnc(-c4ccccc4)n3n2)CC1 | -3 | .
CC(C)NC(=O)c1ccc2nc(-c3ccccn3)oc2c1 | -7 | .
CO/N=C(/C(=O)N[C@@H]1C(=O)N2C(C(=O)OCOC(=O)C(C)(C)C)=C(C)CS[C@H]12)c1csc(N)n1 | 14 | .
O=C(Nc1ccc(F)cc1)c1nc2sccn2c1-c1cccnc1 | 3 | .
NC(=O)c1noc2c1CN(c1cc(-c3ccccc3)nc3ccnn13)CC2 | 38 | 25µM*
Oc1cccc(CNC(c2ccccc2)c2ccccc2)c1 | . | i
Cc1cc(F)ccc1-c1[nH]nc2ncc(-c3ccc([S+](C)(=O)[O-])cc3)nc12 | 5 | 35µM*
Cc1ccc(C(=O)Nc2ccc(-c3nc4ccccc4o3)cc2)cc1 | . | i
Cc1nn(-c2ccccc2)c2c1C(C1CC1)N(C1CN(C(=O)NC(C)c3ccccc3)C1)C2=O (centres undefined) | 10 | .
Cc1cc(S(=O)(=O)N2CCOC23CCN(C(=O)c2ccccc2C(F)(F)F)CC3)ccc1F | . | i
CCc1ccc(N2CC(c3noc(-c4ccc(OC)cc4OC)n3)CC2=O)cc1 (centres undefined) | -1 | 32µM*
COc1cc(CNc2nc(-c3c(C)noc3C)cc3cc(C)oc23)cc(OC)c1 | 10 | 32µM*
COc1ccc2c(ccn2CCC(=O)NCc2ccccc2OC)c1 | . | i
O=C1CO[C@H]2CN(c3nccc(C(F)(F)F)n3)C[C@H]2N1Cc1ccc(F)cc1 | -3 | i
O=C(NC1CCCC1)N1CCCC(C(=O)N2CCCC2c2nc3ccncc3[nH]2)C1 (centres undefined) | 8 | .
COc1ccc(OCC2(C)COc3ccc(C(=O)NCc4ccc(F)cc4)cc3N2)cc1 (centres undefined) | -6 | ?
COc1cccc(-c2ccc(C(=O)N3CCC(N[S+](=O)([O-])c4cccs4)CC3)cc2)c1 | 3 | .
Cn1nc(C2CCCC2)cc1NC(=O)c1cccc(Br)c1 | -5 | .
Cn1ccc2c(C(=O)NCc3cccnc3)nc(-c3cccc4cc[nH]c34)cc21 | 32 | 35µM*
NCC(=O)N1CCC(n2nccc2NC(=O)Nc2cccc(F)c2)CC1 | -4 | ?
Cn1c(Sc2ncc(C(F)(F)F)cc2Cl)nnc1-c1ccccc1 | . | i
CC(C)OC(C)C(=O)N1CCc2onc(-c3ccc(C(F)(F)F)cc3)c2C1 (centres undefined) | 8 | i
SMILES | IP6K1 inhibitor | KDM5B inhibitor
CC1(COc2ccccc2)COc2ccc(C(=O)NCc3ccccc3)cc2N1 (centres undefined) | 19 | ?
COc1ccccc1-c1nc(N2CCOCC2)cc2c1CN(Cc1cnn(C)c1)C2=O | 23 | 35µM*
O=C(O)CCCC(=O)N1CCN2C(=O)c3cc(-c4ccco4)ccc3NC(=O)[C@@H]2C1 | 3 | 40µM*
CC1CCc2noc(NC(=O)c3ccc(Cl)cc3)c2C1 (centres undefined) | . | i
Cc1ccc(S(=O)(=O)N2CCC(C(=O)NCc3csc(-c4ccccc4)n3)CC2)cc1C | . | i
CC(C)C(=O)NC1CCN(C(=O)c2ccc(-c3cccs3)cc2)CC1 | 7 | .
CC(C)c1ccc(NC(=O)NCC(O)c2ccc(F)c(F)c2)cc1 (centres undefined) | . | i
Cc1cc(C)cc(C(=O)NCc2nnc3c(-c4nc(C)no4)cccn23)c1 | 5 | ?
Cc1nn(-c2ccc(C(C)C)cc2)c(C)c1[C@@H]1C=C[C@@H](NCc2ccc(F)cc2)C1 | -13 | ?
c1csc(CN2CCn3c(nnc3C3CCCNC3)C2)c1 (centres undefined) | 6 | i
CNC(=O)c1cc(-c2cccnc2)cc2c1OCCN2Cc1cccnc1 | -25 | i
COCCCNC(=O)C1CCN(C(=O)c2ccc(-c3cccs3)cc2)CC1 | -10 | .
CC(C)COC(=O)N[C@@H]1C[C@@H]2CO[C@H](c3ccccc3)C[C@@H]2C1 | 10 | .
O=C(O)c1cccc(CN2CC(COc3ccccc3)C3(C2)CN(c2ccccc2)C3)c1 (centres undefined) | -1 | i
Cc1cccc2ncc(C(=O)N3CC[C@H](CO)[C@@H](O)C3)c(=O)n12 | 8 | 22µM*
COc1ccc2[nH]c(C(=O)N3CCN4CCS(=O)(=O)N(C5CC5)C(=O)C4C3)cc2c1 (centres undefined) | 12 | 25µM*
CC(=O)OC1CC(C)(C(=O)O)CC2C3=CC(=O)C4C5(C)CCC(OC6OC(C(=O)O)C(O)C(O)C6OC6OC(C(=O)O)C(O)C(O)C6O)C(C)(C)C5CCC4(C)C3(C)CCC12C (centres undefined) | -5 | .
COc1cccc(-c2cc3c(=O)n(CCNC(=O)COc4ccccc4)ccn3n2)c1 | -7 | ?
CCOC(=O)[C@@H]1CN(C(=O)c2cc3ccccc3s2)[C@H]2c3cccc(F)c3O[C@@H]12 | 6 | .
Cc1ccccc1-n1nc(C)c(CCC(=O)NCC(C)C)c1Oc1cccc(F)c1 | 18 | 22µM*
